Pf growth 96h – P. falciparum growth inhibition at 96 hour, primary screen for plastid delayed-death inhibitors. P. falciparum luciferase reporter growth, 96 h. AID 504834. Potency, µM (top dose mostly 28.7 µM), inactives show at the top dose activity change, negative = inhibition, hits mostly inhibitors. actives 6.9% (n = 320,000); further: potency means the concentration at half of the fitted maximal effect
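96 h incubation, 37 C, 5% CO2, of luciferase-reporter P. falciparum-infected RBCs (2% hematocrit, 0.05% parasitemia final) with test compounds; endpoint luminescence.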
HCMV antiviral – inhibitors of human cytomegalovirus; HFF cells, HCMV-luciferase reporter, 72 h; active compounds read low; activity change, negative = inhibition, % at 57.5 µM; actives 4.5% (n = 410,000); AID 1259415; in the data active means activity change below about -60%; inconclusive means no clear call, values can overlap the other calls; inactive means above about -39%
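Inhibition of viral replication was scored as loss of reporter luminescence in HFFs infected with HCMV-luciferase (MOI 1 PFU/cell) for 72 h; compounds tested at 2 doses, normalized to buffer and Salinomycin controls.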
Sm TGR inh – inhibitors of Schistosoma mansoni thioredoxin glutathione reductase; purified TGR, DTNB reduction, TNB absorbance 405 nm; Potency, µM (highest dose often 114 µM), for inactives: at the top dose activity change, negative = inhibition, usual class: inhibitors; actives 3% (n = 360,000); further: potency means the concentration at half of the fitted maximal effect; nearly all actives have a fitted effect of over 60% in size
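Kinetic colorimetric format: TGR-catalysed, NADPH-driven DTNB reduction monitored via TNB absorbance. Enzyme dispensed at 20 nM; compound exposure 15 min at room temperature before reaction start.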
Pf growth 48h – inhibits P. falciparum growth in the first generation, 48 h; P. falciparum luciferase growth in erythrocytes, 48 h; Potency, µM (titrated, usually from 28.7 µM), for inactives: top-dose activity change, negative = inhibition, actives largely listed as inhibitors; actives 5.9% (n = 310,000); further: potency means the concentration at half of the fitted maximal effect
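Cell-based growth assay: transgenic P. falciparum expressing firefly luciferase, cultured in red cells within RPMI 1640 containing 0.5% w/v Albumax, 24 mM bicarbonate and gentamycin. A drop in luciferase activity indicates inhibition.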
FBPA Giardia inh – inhibitors of Giardia lamblia fructose-1,6-bisphosphate aldolase. A8B2U2. purified Giardia FBPA. Potency, µM (top dose mostly 59.6 µM), inactives show at the highest dose activity, negative = inhibition, usual class: inhibitors. actives 0.71% (n = 290,000). AID 2451; further: potency means the concentration at half of the fitted maximal effect; nearly all actives have a fitted effect of over 55% in size
Target sequence (A8B2U2 whole entry, looked up): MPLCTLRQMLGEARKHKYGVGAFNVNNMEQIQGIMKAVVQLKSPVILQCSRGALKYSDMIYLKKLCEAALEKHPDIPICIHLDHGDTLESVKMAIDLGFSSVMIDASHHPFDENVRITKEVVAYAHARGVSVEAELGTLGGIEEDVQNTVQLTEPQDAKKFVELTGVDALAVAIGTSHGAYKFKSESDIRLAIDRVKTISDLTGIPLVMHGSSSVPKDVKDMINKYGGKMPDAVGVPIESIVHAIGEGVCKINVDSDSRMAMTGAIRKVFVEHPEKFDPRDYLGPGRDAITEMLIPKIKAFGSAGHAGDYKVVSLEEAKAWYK
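40 nM FBPA preincubated 10 min at RT with compound (up to 57.5 uM final), then substrate plus GAPDH/TPI/NAD/arsenate coupling and diaphorase/resazurin added. Fluorescence read after 20 min at RT, 525/598 nm.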
* = called active by the depositor; i = inactive; ? = inconclusive; · = no result shown; [ ] = dose if it differs, or a comment. Most compounds without a hit are left out; they make up all but 14% or so of the library. Unless noted, the call rests on the fitted dose curve; in most records, active means well fitted curve in the direction sought with a large enough effect; inconclusive means small, poorly fitted or top-dose-only effect, or another doubt; inactive means no such curve, though single readings can be large; an effect the other way counts as inactive or inconclusive. On the % scale 0 is the no-effect control and ±100 the full control effect.

SMILES	Pf growth 96h	HCMV antiviral	Sm TGR inh	Pf growth 48h	FBPA Giardia inh
CCCCCn1c(SCC(=O)OCC)nc2cc(C(=O)NCc3ccco3)ccc2c1=O	15%	7	0%	?	1%
O=C(Nc1ccc(-c2csc(Nc3ccccc3)n2)cc1)c1cc([N+](=O)[O-])cc(C(F)(F)F)c1	0.47µM*	-74*	4%	0.59µM*	-7%
Cc1ccc(C2=CC(=O)C[C@H](c3ccc(Cl)cc3)C2)cc1	0%	·	-11%	-8%	·
CCCC(=O)OC[C@@H](OC(=O)CCC)[C@@H](OC(=O)CCC)[C@H](Cn1c2nc(=O)[nH]c(=O)c-2nc2cc(C)c(C)cc21)OC(=O)CCC	12µM*	17	·	?	·
c1ccc(-c2ccc(CN3C[C@@H]4C(c5ccccc5)C5(c6cccnc6)CC4(C5)[C@H]3c3ccccc3)cc2)cc1 (some centres undefined)	4.1µM*	-17	?	2.9µM*	7%
CCOC(=O)c1cnn2c(C(F)(F)F)cc(-c3ccc(Br)cc3)nc12	·	1	40µM*	·	·
O=C1C(=O)N2C(=C1C(=O)N1CCCCCC1)c1ccccc1CC21CCCC1	-7%	-66*	6%	-13%	4%
CCCC1=C/C(=C/c2ccc(-c3ccccc3OC)o2)C(=O)O1	?	-33	22µM*	?	-3%
COc1ccccc1-n1c(SCC(=O)Nc2cc(C)on2)nc2c(c1=O)SCC2	?	-4	0%	?	-19%
CCOC(=O)SC1=N/C(=C\c2ccc(N(C)C)cc2)C(=O)S1	11%[5.75 µM]	54	-20%	21%	4%
CN1CC(=O)N(CC(=O)N2N=C(c3ccc(Cl)cc3)CC2c2ccco2)C1=O (centres undefined)	0%	-5	22µM*	-22%	-13%
Cn1c(SCC(=O)N/N=C/c2ccc([N+](=O)[O-])s2)nnc1-c1ccccc1	?	-91*	?	6.6µM*	-11%
COc1ccc(CCCc2nnc(SCC(=O)NN)o2)c(C)c1	3%	-8	12%	?	2%
CN(C)C(=O)c1ccc(NC(=O)c2cccc(S(=O)(=O)N3CCN(Cc4ccccc4)CC3)c2)cc1	·	18	·	·	·
Cc1ccc(C)c(-c2cc(C(=O)Nc3sc(C)c(C)c3C(N)=O)c3ccccc3n2)c1	10µM*	-33	12%	?	-10%
COc1cccc2[nH]c3c(N4CCC(C)CC4)ncnc3c12	?	4	-1%	9.3µM*	-9%
COCCn1c(=O)c(C)nc2cnc(N3CCOCC3)nc21	·	·	·	·	4%
COC1=C2C[C@@H](C)C[C@H](OC)[C@H](O)[C@@H](C)/C=C(\C)[C@H](OC(N)=O)[C@@H](OC)/C=C\C=C(/C)C(=O)NC(=CC1=O)C2=O	·	·	·	·	3.5µM*
Cc1ccc(CN2CCC(C)(Oc3cccc(Cl)c3)C2)cc1 (centres undefined)	·	-3	·	·	·
Cc1cc(S(=O)(=O)NC(C)C)ccc1OCC(=O)N1CCOCC1	16%	28	-10%	·	8%
C/C(=N\N1CCCCCC1)c1c(O)n(-c2ccc(C)cc2)c(=O)[nH]c1=O	12µM*	-37	0%	?	0%
S=C(Nc1ccccc1)N1CCN(C(=S)Nc2ccccc2)CC1	5.2µM*	-30	60%	0%	3%
CNC(=O)[C@@H](Cc1ccccc1)N(C)C(=O)[C@@H](Cc1ccc2ccccc2c1)N(C)C(=O)/C=C/CC(C)(C)N	·	·	·	·	3%
Cc1cc(Cl)ccc1NC(=O)C(=O)NCc1ccco1	·	16	-8%	·	·
N#CC1=C(N)N2C(=C(C#N)C1c1ccc(Br)cc1)Nc1ccccc12 (centres undefined)	9.3µM*	-100*	-3%	?	1%
SMILES	Pf growth 96h	HCMV antiviral	Sm TGR inh	Pf growth 48h	FBPA Giardia inh
O=C(CN(C(=O)Cn1nnc(-c2ccccc2F)n1)c1cnc2ccccc2c1)NCC1CCCO1 (centres undefined)	?	-24	?	9.3µM*	6%
Cc1cc(C)c2c(CN3CCCCCCC3)cc(=O)oc2c1	·	23	·	·	·
O=C(Nc1ccc(S(=O)(=O)N2CCOCC2)cc1)c1ccc(S(=O)(=O)N2CCOCC2)cc1	12µM*	-39	-10%	-4%	1%
COc1cccc(OCc2nn[nH]n2)c1	0%	4	-14%	12%	?
CCc1ccc(N=c2c([N+](=O)[O-])nn(-c3ccc4c(c3)OCCO4)n2O)cc1	?	23	10µM*	8%	-11%
CSCCC(C(=O)Nc1c(C)cccc1C)N1CCN(c2ccc(C(F)(F)F)cn2)CC1 (centres undefined)	·	6	·	·	·
CCNC(=S)N/N=C/c1ccc(F)cc1	?	14	-27%	-1%	-7%
CCc1ccc(-c2nc(CN3CCCC(C(=O)NCc4ccc(C)cc4)C3)c(C)o2)cc1 (centres undefined)	·	12	4%	·	·
COc1ccc(-n2c(NCCN(C)C)nc3sc4c(c3c2=O)CCCCC4)cc1	?	-107*	-10%	·	2%
COc1ccc2[nH]c3c(c2c1)CCN1C(=O)C(CC(=O)NC/C=C(\C)CCC=C(C)C)C[C@H](C(=O)N(C(C)C)C(C)C)[C@@]31C (some centres undefined)	·	-103*	·	·	·
COc1cc2cc(C(=O)Nc3ccccc3)c(N)nc2cc1OC	?	17	0%	2.3µM*	-20%
CN1C(=O)/C(=C\c2ccccc2F)Sc2ccc(C(=O)NC3CCN(Cc4ccccc4)CC3)cc21	?	-71*	-6%	1.7µM*	1%
COc1ccc(NCc2nnc(SCC(=O)c3ccc(OC)cc3)o2)cc1	·	-8	-20%	13%	-21%
COC(=O)CSC1=C(C#N)C(c2ccc(C)cc2)C2=C(CCCC2=O)N1 (centres undefined)	?	-11	-19%	-12%	-17%
O=c1cc(-c2ccccc2)[nH][nH]1	-13%	-6	-13%	-4%	1%
Cc1ccc(Sc2ncccc2[N+](=O)[O-])cc1	30%	-19	-7%	·	-6%
COCCN(CCOc1cc(C)cc(C)c1)Cc1ccc(Cl)cc1	?	?	2%	?	21%
Cc1c(NC(=O)c2ccc3c(c2)C(=O)N(CC2CCCO2)C3=O)cccc1C(=O)O (centres undefined)	19%	-4	5%	-1%	5%
COc1ccc(NC(=O)CSc2c3c(nc4cc(Cl)ccc24)CCCC3)cc1OC	23%	55	1%	2%	5%
COc1cc(C(C(=O)NC2CCCCC2)N(C(=O)Cc2c[nH]c3ccccc23)c2ccccc2C)cc(OC)c1OC (centres undefined)	?	70	-3%	13µM*	-4%
COc1ccc(CN(C)S(=O)(=O)c2nnc(NC(=O)c3cccc(F)c3)s2)cc1	56%	-30	0%	14%	?
O=c1c2ccccc2c(C=Nc2cccc(S(=O)(=O)NC3=NCCCCC3)c2)c(O)n1Cc1ccccc1	?	-27	8%	1.7µM*	-4%
COc1ccc(C(=O)Nc2ccc(N3CCN(C(=O)c4ccccc4C)CC3)cc2)cc1	?	-82*	1%	?	·
Nc1ccn([C@@H]2O[C@H](COS(=O)(=O)O)[C@@H](O)[C@H]2O)c(=O)n1	·	6	·	·	·
O=C(N/N=C/c1ccccc1)c1ccc2c(c1)OCO2	?	?	9%	254%	-6%
